Compound activity: PubChem, National Center for Advancing Translational Sciences (NCATS)
Compounds with a hit are over-represented: about 12% of the library has one in this group of screens.
HP1b binding inh: HTS for Inhibitors of HP1-beta Chromodomain Interactions with Methylated Histone Tails; Chromobox protein homolog 1 (Homo sapiens), P83916; AlphaScreen HP1-beta / biotin-H3K9me3 peptide binding; Potency, µM (top dose mostly 114 µM), for inactives: top-dose activity change, negative = inhibition, actives largely listed as inhibitors; hit rate 0.56% among 390,000; also: nearly all actives have a fitted effect of over 70% in size
Target sequence (P83916 whole entry, looked up): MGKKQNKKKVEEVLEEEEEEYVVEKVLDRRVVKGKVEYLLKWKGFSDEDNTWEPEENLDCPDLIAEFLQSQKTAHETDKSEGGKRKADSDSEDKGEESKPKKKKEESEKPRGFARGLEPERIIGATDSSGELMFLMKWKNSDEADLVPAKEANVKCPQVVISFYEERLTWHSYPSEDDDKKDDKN
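Compound inhibition of the preformed complex between 50 nM HP1-beta and 50 nM biotinylated H3K9me3 peptide was read by AlphaScreen. Buffer was PBS pH 7.4 with 0.01% Tween-20. Incubations ran 30 min at room temperature, with 10 ug/mL donor/acceptor beads.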
BAZ2B block: qHTS Assay for Inhibitors of BAZ2B; Bromodomain adjacent to zinc finger domain protein 2B (Homo sapiens), Q9UIF8; AlphaScreen BAZ2B-H3K14Ac peptide displacement; Potency, µM (highest dose often 114 µM), for inactives: at the top dose activity change, negative = inhibition, most hits filed as inhibitors; hit rate 4.4% among 360,000; also: % is scaled to controls: 0 for no effect and ±100 for the full control effect; nearly all actives have a fitted effect of over 60% in size
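Compounds, titrated to a top concentration of 110 uM, were incubated 30 min at room temperature with preformed BAZ2B/acetyl-K14 H3 peptide complex (50 nM each). Proximity signal was measured by AlphaScreen after 20 min with beads.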
G9a inh: qHTS Assay for Inhibitors of Histone Lysine Methyltransferase G9a; Histone-lysine N-methyltransferase EHMT2 (Homo sapiens), Q96KQ7; G9a H3K9 monomethylation, AlphaScreen, 2 h; Potency, µM (titrated, usually from 102 µM), for inactives: top-dose activity, negative = inhibition, actives largely listed as inhibitors; hit rate 8.8% among 350,000; AID 504332, 2011; also: % is scaled to controls: 0 for no effect and ±100 for the full control effect; nearly all actives have a fitted effect of over 75% in size
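Methyltransferase reactions run at room temperature for 2 h (20 nM enzyme, 500 nM biotin-H3K9 peptide, 20 uM SAM) after a 15 min compound preincubation; product detected by AlphaScreen beads and anti-H3K9me1 antibody.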
JMJD2A Tudor: qHTS Assay for Inhibitors of JMJD2A-Tudor Domain | hit rate 4.4% among 390,000 | Lysine-specific demethylase 4A (Homo sapiens), O75164 | AlphaScreen JMJD2A-Tudor / H3K4me3 peptide binding | Potency, µM (highest dose often 114 µM), inactives show top-dose activity change, negative = inhibition, most hits filed as inhibitors; also: % is scaled to controls: 0 for no effect and ±100 for the full control effect; nearly all actives have a fitted effect of over 50% in size
TDP1 inh: qHTS Assay for Inhibitors of Tyrosyl-DNA Phosphodiesterase (TDP1); Potency, µM (series often up to 130 µM), for inactives: at the top dose activity change, negative = inhibition, actives largely listed as inhibitors; Tyrosyl-DNA phosphodiesterase 1 (Homo sapiens), Q9NUW8; recombinant TDP1, AlphaScreen DNA substrate cleavage; AID 485290, 2010; hit rate 0.28% among 350,000; also: % is scaled to controls: 0 for no effect and ±100 for the full control effect; nearly all actives have a fitted effect of over 40% in size
Target sequence (Q9NUW8 whole entry, looked up): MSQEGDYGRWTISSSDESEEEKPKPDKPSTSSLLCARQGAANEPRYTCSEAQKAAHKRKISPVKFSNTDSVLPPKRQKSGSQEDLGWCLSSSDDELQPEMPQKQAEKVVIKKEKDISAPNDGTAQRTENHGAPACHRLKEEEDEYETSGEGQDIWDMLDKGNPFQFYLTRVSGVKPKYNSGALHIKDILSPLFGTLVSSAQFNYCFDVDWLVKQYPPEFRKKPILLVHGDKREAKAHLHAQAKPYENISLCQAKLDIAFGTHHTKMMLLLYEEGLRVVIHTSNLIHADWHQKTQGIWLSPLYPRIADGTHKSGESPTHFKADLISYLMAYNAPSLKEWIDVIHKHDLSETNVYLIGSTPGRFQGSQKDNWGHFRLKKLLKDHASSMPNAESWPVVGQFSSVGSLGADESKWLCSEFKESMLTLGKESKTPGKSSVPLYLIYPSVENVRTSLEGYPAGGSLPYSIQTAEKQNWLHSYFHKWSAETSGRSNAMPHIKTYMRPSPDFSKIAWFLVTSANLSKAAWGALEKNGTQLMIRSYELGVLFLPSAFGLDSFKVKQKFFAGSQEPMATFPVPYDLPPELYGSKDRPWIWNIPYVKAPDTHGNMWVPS
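Steps: enzyme plus compound, 15 min RT; add biotin/phosphotyrosine-FITC oligonucleotide (15 nM final), react 5 min; add donor/acceptor beads (10 ug/ml final), 10 min; read AlphaScreen. Tdp1 at 1 nM final.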
Sfp PPTase inh: qHTS Assay for Inhibitors of Bacillus subtilis Sfp phosphopantetheinyl transferase (PPTase). Potency, µM, for inactives: largest response in the series, negative = inhibition, usual class: inhibitors. Biochemical Sfp PPTase activity, qHTS. 4'-phosphopantetheinyl transferase ffp (Bacillus subtilis), Q9F4F7. hit rate 3.5% among 310,000;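 also: the enzyme is Sfp with the accession as filed and its product quenches rhodamine fluorescence; 0% = enzyme reaction without inhibitor and -100% = no enzyme wells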
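Fluorescence-quenching assay: 15 nM Sfp-PPTase preincubated 15 min at room temperature with compound, then 5 uM rhodamine-CoA and 12.5 uM BHQ-2-labelled YbbR peptide added. Fluorescence (ex 525/em 598 nm) read at start and after 30 min; difference gives rate.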
The depositor's hits bear a star; ? = inconclusive; . = no result given; ! = repeats disagree; [ ] = remark or other dose. Calls follow the shape of the dose curve; as a rule, active = well fitted curve in the direction sought with a large enough effect; inconclusive = small, poorly fitted or top-dose-only effect, or another doubt; inactive = no such curve, though single readings can be large; an effect the other way counts as inactive or inconclusive. Potency is read from the fitted curve at half-maximal effect.

SMILES | HP1b binding inh | BAZ2B block | G9a inh | JMJD2A Tudor | TDP1 inh | Sfp PPTase inh
Cc1cccc(CN2C(=O)N/C(=C/c3ccc(C)s3)C2=O)c1 | 48.1% | 4.6% | 0.9%[12.7 µM] | 3.3% | 2.0% | -24.2%
CCC(C)[C@H](NC(=O)N1CCn2c1nc1ccccc12)C(=O)NCc1ccccc1 (some centres undefined) | 53.5% | 7.5% | 11.0% | -0.8% | 3.5% | 1.1%
CCCCCn1c(CCNC(=O)c2cccc(C)c2)nc2ccccc21 | 48.0% | -15.4% | 22.0%[59 µM] | -11.3% | 8.8% | .
CCCCn1c(CCC(=O)O)ccc1-c1cccs1 | -4.6% | ? | ? | ? | 8.7% | ?
CC(C)C[C@H](NC(=O)c1nc[nH]c1C(=O)N[C@@H](CCCCN)C(=O)OC(C)(C)C)C(=O)OC(C)(C)C | 32.4% | . | . | -35.2% | 0.3% | .
C[n+]1ccccc1/C=N\O | . | . | 30.4%[21.5 µM] | . | 15.4%[21 µM] | 11.4%
COc1ccc(N2CCN(C(=O)c3cc(S(=O)(=O)N4CCCCCC4)ccc3OC)CC2)cc1 | ? | ? | 50.1µM* | ? | 2.8% | .
CCOC(=O)c1cc(-c2ccc(N3CCOCC3)cc2)nn1-c1ccccc1C(=O)O | ? | 12.6µM* | . | 3.16µM* | 1.58µM* | 0.1%
O=S(=O)(Nc1ccc(N2CCOCC2)cc1)c1c(F)cc(F)cc1Br | ? | -29.6% | 39.8µM* | -24.8%[57.1 µM] | . | 5.6%
O=C(c1ccc2c(=O)n(Cc3ccco3)c(=S)[nH]c2c1)N1CCN(Cc2ccccc2)CC1 | 5.7% | 0.5% | -4.0%[59 µM] | -26.1% | 11.2% | 9.2%
CCOCCn1c(SCc2ccc(F)cc2)nc2c1c(=O)[nH]c(=O)n2C | 28.1% | 11.0% | ? | -12.5% | 3.9% | 0.1%
Nc1nc(SCC(=O)c2cc(F)ccc2F)n[nH]1 | 0.6% | -21.0% | 39.8µM* | -24.8% | 5.1% | 0.2%
CN1C(=O)c2ccccc2C(C(=O)O)C1c1cn(C)c2ccccc12 (centres undefined) | ? | -0.2%[57.1 µM] | -14.5% | 44.7µM* | 2.0% | 1.8%
O=C(CSc1nnc(-c2ccc3c(c2)OCO3)o1)Nc1c(F)cccc1F | 29.0% | . | . | -12.2% | 0.6% | .
COc1cc(/C=C2\CCc3c2nc2ccccc2c3C(=O)O)cc(OC)c1OC | -25.9% | 44.7µM* | 14.1µM* | 89.1µM* | . | ?
N#CCCn1c(=O)c(-c2ccccc2)nc2cnc(N3CCOCC3)nc21 | . | . | 3.4%[0.501 µM] | . | . | -4.6%
CCc1cc(C(c2ccncc2)N2CCN(C)CC2)c(NC(=O)c2ccccc2)s1 (centres undefined) | 16.4% | ? | 39.8µM* | -35.2% | 3.8% | -16.9%
CCOc1ccc(OCC(=O)Nc2ccc(S(=O)(=O)Nc3cc(C)on3)cc2)cc1 | 14.2% | -24.3% | -34.4%[59 µM] | -26.5% | 0.0% | .
Brc1cccc(CNc2nc3ccccc3n2CCN2CCOCC2)c1 | -10.5% | -21.9% | . | -16.5% | 6.0% | -15.7%
NC(=S)N/N=C/c1ccccc1 | 16.3% | -33.8% | ? | -18.5% | 0.0% | -20.3%
COCCCN1C(=O)C(O)=C(C(C)=O)C1c1cccc(F)c1 (centres undefined) | 10.6% | ? | 50.1µM* | ? | 3.2% | -13.6%
N[C@@H](Cc1ccc(O)c(I)c1)C(=O)O | . | 6.1% | 6.6% | . | 2.7% | -6.4%
COc1ccc2c(C)cc(SCC(=O)Nc3cc(C(N)=O)cc(C(N)=O)c3)nc2c1 | 38.4% | ? | -31.1% | -16.9% | -2.9% | 44.7µM*
S=c1[nH]nc([C@@H]2C[C@H]2c2ccccc2)n1-c1ccccc1 | -4.7% | -9.4% | 2µM* | 17.8µM* | 2.7% | -15.0%
Cc1ccccc1OCC(=O)NC(=S)Nc1ccc(N2CCOCC2)c(Cl)c1 | 4.9% | 5.9% | ? | -7.2% | -2.0% | 7.9%
SMILES | HP1b binding inh | BAZ2B block | G9a inh | JMJD2A Tudor | TDP1 inh | Sfp PPTase inh
CN(CC(=O)Nc1ccc(OC(F)(F)F)cc1)S(=O)(=O)c1ccc2c(c1)CCC(=O)N2 | 34.6% | -33.9% | 14.0%[59 µM] | -7.7% | 5.8% | .
Cc1cccc(N2C(=O)CS(=O)(=O)C23C(=O)N(Cc2c(F)cccc2Cl)c2ccccc23)c1 (centres undefined) | 16.3% | 2.4%[57.1 µM] | -32.7%[59 µM] | -17.5% | 0.0% | .
CC1CCCCC1NC(=O)CCCn1c(=S)[nH]c2ccsc2c1=O (centres undefined) | 53.0% | -0.8% | 31.6µM* | -11.0% | 6.5% | -0.8%
O=C(N/N=C/C=C\c1ccccc1[N+](=O)[O-])c1ccccn1 | 22.3% | -0.5% | ? | -18.1% | 9.1% | -27.4%
CN1/C(=C\C(=O)Nc2ccc(F)cc2)C(C)(C)c2ccccc21 | 2.2% | ? | 44.7µM* | -27.4% | 8.2% | 0.2%
Cc1ccc(C2/C(=C(\O)c3ccc4c(c3)OCCO4)C(=O)C(=O)N2Cc2cccnc2)cc1 (centres undefined) | 27.5% | -19.8%[57.1 µM] | 56.2µM* | -30.1% | 9.4% | 14.8%
CC(=O)Nc1ccc(N2CCC(C)CC2)c([N+](=O)[O-])c1 | -17.7% | ? | ? | -24.6% | -0.6% | 14.0%
Cc1sc2nc(CN3CCOCC3)nc(Oc3ccc(NC(=O)c4ccco4)cc3)c2c1C | -26.4% | -33.8% | 50.1µM*! | -27.5%[57.1 µM] | 4.9% | 89.1µM*!
O=C1N(Cc2cccc(Cl)c2)C[C@@H]2C[C@@H](c3ccc4nonc4c3)N3CCC[C@@]123 | 31.3% | -4.7% | 10.2% | ? | -2.8% | 7.8%
CCN(Cc1ccccc1)Cc1ccc(OCc2ccccc2)cc1 | -7.5% | ? | . | 28.2µM* | . | -27.9%
CCCn1c(C(CO)Nc2nc(-c3cccc(Br)c3)cs2)nc2ccccc21 (centres undefined) | -5.6% | ? | 44.7µM* | ? | . | -9.1%
CN1C(C(=O)Nc2cccc(O)c2)=CC(c2cccs2)=NS1(=O)=O | 6.4% | ? | 6.2% | -26.1% | 2.9% | 13.7%
O=C(COC(=O)c1ccc([N+](=O)[O-])o1)NCc1ccc2c(c1)OCO2 | 21.9% | . | . | -7.0% | -12.1% | .
CSCCC(NC(=O)c1ccco1)C(=O)Nc1ccc(C)cn1 (centres undefined) | 43.1% | 4.7% | 19.4%[2.33 µM] | -11.0% | . | .
O=C(NN1C(=O)/C(=C/c2ccc(O)c(O)c2)SC1=S)c1ccccc1 | ? | 5.62µM* | 6.31µM* | 12.6µM* | 8.4% | -26.4%
Cc1ccc(S(=O)(=O)N2CCN(c3nc(-c4ccnnc4)nc4ccccc34)CC2)cc1 | 32.4% | . | . | 31.6µM* | -0.7% | .
